Results filed as inconclusive are left out. Calls of active or inactive are those of the source. Unless noted, calls follow the shape of the dose curve; as a rule, active = well fitted curve in the direction sought with a large enough effect in the repeat runs; inconclusive = weak or mixed curves; inactive = no such curve, though single readings can be large; an effect the other way counts as inactive or inconclusive.
Columns and labels:
[1] = A CellTox Green Cytotoxicity Assay to monitor cytotoxicity in HepG2 cells - 0 hour (AID 1224882); also: nearly all actives have a fitted effect of over 35% in size
Outline: (§1)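 Continuous culture of HepG2 cells with a membrane-impermeant DNA dye; rising fluorescence marks dead cells. Compound exposure lasted up to 40 h at 37 C, with reads every 8 h from 0 h.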

[2] = A CellTox Green Cytotoxicity Assay to monitor cytotoxicity in HEK293 cells - 8 hour (AID 1224884); also: nearly all actives have a fitted effect of over 35% in size
Outline: (§2)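 Each value comes from one timepoint of a single continuous run in which HEK293 cells with CellTox Green were exposed to compound for up to 40 h at 37 C, dye fluorescence rising with cell death.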

[3] = A CellTox Green Cytotoxicity Assay to monitor cytotoxicity in HEK293 cells - 16 hour (AID 1224888); also: nearly all actives have a fitted effect of over 35% in size
Outline: as §2

[4] = qHTS assay to identify small molecule antagonists of the estrogen receptor alpha (ER-alpha) signaling pathway using the BG1 cell line in the presence of 0.1 nM 17-beta-estradiol - cell viability counter screen (AID 1259241); also: nearly all actives have a fitted effect of over 40% in size; also: potency is read from the fitted curve at half-maximal effect
Outline: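 Following 5 days in phenol red-free medium with charcoal-stripped serum, VM7Luc4E2 cells received test compounds alongside 0.1 nM 17beta-estradiol (final) at 37C for 22 hr. Live cells were then quantified via protease-substrate fluorescence.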

[5] = qHTS assay to identify small molecule antagonists of the androgen receptor (AR) signaling pathway using the MDA cell line in the presence of 0.5 nM R1881 - cell viability counter screen (AID 1259242); also: nearly all actives have a fitted effect of over 45% in size
Outline: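 Fluorescence from CellTiter-Fluor, which reports protease activity of live cells, was read 30 min after reagent addition to MDA-kb2 cells that had been incubated 16 hr with compound and 0.5 nM R1881.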

[6] = qHTS assay to identify small molecule phospholipidosis (PLD) inducers (AID 1259344; active = well fitted curve in the direction sought with a large enough effect; an effect the other way counts as inactive or inconclusive)
Outline: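 Quantitative HTS in HepG2: compound plus LipidTOX Red dye for 24 h, paraformaldehyde fixation with Hoechst 33342, widefield high-content imaging; amiodarone as positive and DMSO as negative control.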

[7] = qHTS assay to identify small molecule HDAC inhibitors - cell viability counter screen (AID 1259365); also: series mostly up to about 92 µM; nearly all actives have a fitted effect of over 50% in size
Outline: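 HCT-116 wild-type, overnight attachment; 2hr drug exposure, 37C; CellTiter-Glo luminescent ATP readout after 30min RT.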

[8] = qHTS assay to identify small molecule agonists of the sonic hedgehog signaling (Shh) pathway - cell viability counter screen (AID 1259366); also: nearly all actives have a fitted effect of over 50% in size; also: potency is read from the fitted curve at half-maximal effect
Outline: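 Compounds in DMSO were pin-transferred onto 3T3 Gli1-Luc cells that had settled 4hr; plates then stood 24hr at 37C and 5% CO2. One hour before the end, CellTiter-Fluor was added and fluorescence recorded.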

[9] = qHTS assay to identify small molecule agonists of the sonic hedgehog signaling (Shh) pathway (AID 1259368; calls by dose curve; also: nearly all actives have a fitted effect of over 15% in size; also: potency is read from the fitted curve at half-maximal effect)
Outline: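 Luminescent signal was taken as a measure of Gli1-controlled luciferase expression in stably transfected NIH/3T3-derived cells that had been treated for 24 hr with compounds delivered in DMSO.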

[10] = qHTS RealTime-Glo MT Cell Viability Assay in HepG2 cells - 0 hour (AID 1224889); also: nearly all actives have a fitted effect of over 50% in size; also: potency is read from the fitted curve at half-maximal effect
Outline: (§3)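 HepG2 suspension premixed with RealTime-Glo reagents is plated at 600 cells per well and left 5 h at 37 C/5% CO2. Compounds in DMSO then go in, and bioluminescence reflecting viable cell number is recorded over 40 h.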

[11] = A CellTox Green Cytotoxicity Assay to monitor cytotoxicity in HepG2 cells - 8 hour (AID 1224890); also: nearly all actives have a fitted effect of over 45% in size
Outline: as §1

[12] = target: Androgen receptor (Homo sapiens) (UniProt P10275); assay: qHTS assay to identify small molecule antagonists of the androgen receptor (AR) signaling pathway using the MDA cell line in the presence of 0.5 nM R1881 (AID 1259243); also: nearly all actives have a fitted effect of over 50% in size; also: potency is read from the fitted curve at half-maximal effect
Androgen receptor (Homo sapiens), sequence (P10275 whole entry, looked up): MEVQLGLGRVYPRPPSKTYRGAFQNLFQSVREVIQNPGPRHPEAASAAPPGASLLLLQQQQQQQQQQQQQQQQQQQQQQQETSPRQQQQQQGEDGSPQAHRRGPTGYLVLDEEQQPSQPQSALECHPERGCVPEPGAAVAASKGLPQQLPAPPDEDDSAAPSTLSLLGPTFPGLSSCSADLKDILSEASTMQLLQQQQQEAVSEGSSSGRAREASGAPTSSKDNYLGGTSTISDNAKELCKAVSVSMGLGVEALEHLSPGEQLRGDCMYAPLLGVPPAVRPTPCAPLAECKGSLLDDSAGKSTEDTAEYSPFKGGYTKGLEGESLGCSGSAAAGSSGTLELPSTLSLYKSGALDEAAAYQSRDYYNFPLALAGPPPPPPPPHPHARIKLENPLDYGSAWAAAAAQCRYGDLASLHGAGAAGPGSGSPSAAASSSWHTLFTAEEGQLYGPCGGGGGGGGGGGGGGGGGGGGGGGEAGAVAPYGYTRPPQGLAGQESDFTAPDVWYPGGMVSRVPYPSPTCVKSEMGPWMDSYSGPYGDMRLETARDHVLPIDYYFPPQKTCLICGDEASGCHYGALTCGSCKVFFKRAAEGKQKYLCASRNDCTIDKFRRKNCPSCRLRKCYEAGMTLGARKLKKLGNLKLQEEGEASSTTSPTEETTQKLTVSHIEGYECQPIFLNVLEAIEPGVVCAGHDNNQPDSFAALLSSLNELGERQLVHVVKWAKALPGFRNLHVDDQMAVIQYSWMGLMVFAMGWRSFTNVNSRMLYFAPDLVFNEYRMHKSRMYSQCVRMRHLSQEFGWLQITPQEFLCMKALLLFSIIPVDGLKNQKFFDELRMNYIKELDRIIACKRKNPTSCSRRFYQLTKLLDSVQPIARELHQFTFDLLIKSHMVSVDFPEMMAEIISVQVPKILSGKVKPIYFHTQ
Outline: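 Inhibition of R1881 (0.5 nM final) induced reporter signal was measured in human MDA-kb2 cells; note the MMTV promoter also responds to GR. Exposure lasted 16 hr at 37C.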

[13] = target: Estrogen receptor (Homo sapiens) (UniProt P03372); assay: qHTS assay to identify small molecule antagonists of the estrogen receptor alpha (ER-alpha) signaling pathway using the BG1 cell line in the presence of 0.1 nM 17-beta-estradiol (AID 1259244); also: nearly all actives have a fitted effect of over 50% in size; also: potency is read from the fitted curve at half-maximal effect
Estrogen receptor (Homo sapiens), sequence (P03372 whole entry, looked up): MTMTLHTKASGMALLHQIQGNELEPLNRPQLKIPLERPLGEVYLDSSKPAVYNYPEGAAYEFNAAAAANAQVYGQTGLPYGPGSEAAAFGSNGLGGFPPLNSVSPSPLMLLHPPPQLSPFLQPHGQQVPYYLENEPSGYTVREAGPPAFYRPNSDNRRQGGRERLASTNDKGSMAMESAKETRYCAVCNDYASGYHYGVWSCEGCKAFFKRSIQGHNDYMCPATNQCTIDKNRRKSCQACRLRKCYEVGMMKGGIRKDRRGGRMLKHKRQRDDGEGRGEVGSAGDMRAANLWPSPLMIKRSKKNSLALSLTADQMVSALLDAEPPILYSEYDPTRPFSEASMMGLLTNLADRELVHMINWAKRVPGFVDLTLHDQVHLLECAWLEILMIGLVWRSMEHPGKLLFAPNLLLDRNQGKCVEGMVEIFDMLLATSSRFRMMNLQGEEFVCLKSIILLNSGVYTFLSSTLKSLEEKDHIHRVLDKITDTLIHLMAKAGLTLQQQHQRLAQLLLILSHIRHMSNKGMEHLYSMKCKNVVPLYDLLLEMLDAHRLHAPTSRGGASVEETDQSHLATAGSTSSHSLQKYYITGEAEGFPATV
Outline: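 Quantitative high-throughput screen in VM7Luc4E2 cells: compound plus 0.1 nM E2 (final), 22 h, 37C, 5% CO2; ONE-Glo added, 30 min room temperature, luminescence measured.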

[14] = qHTS assay to identify small molecule HDAC inhibitors (AID 1259364); also: top concentration of the series differs between compounds; nearly all actives have a fitted effect of over 45% in size
Outline: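 Endogenous HDAC class I/II activity was measured in wild-type HCT-116 cells by HDAC-Glo luminescence after 2 h compound treatment.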

[15] = qHTS assay to identify small molecule antagonists of the sonic hedgehog signaling (Shh) pathway - cell viability counter screen (AID 1259367); also: nearly all actives have a fitted effect of over 55% in size; also: potency is read from the fitted curve at half-maximal effect
Outline: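 Seed 3T3 Gli1-Luc cells at 2,000 per well; incubate 4 hr; add compound in DMSO, then conditioned medium; incubate at 37C with 5% CO2; add CellTiter-Fluor after 23 hr; read fluorescence 1 hr later.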

[16] = A CellTox Green Cytotoxicity Assay to monitor cytotoxicity in HepG2 cells - 32 hour (AID 1224883); also: nearly all actives have a fitted effect of over 50% in size; also: potency is read from the fitted curve at half-maximal effect
Outline: as §1

[17] = qHTS RealTime-Glo MT Cell Viability Assay in HEK293 cells - 24 hour (AID 1224886); also: nearly all actives have a fitted effect of over 50% in size; also: potency is read from the fitted curve at half-maximal effect
Outline: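 Reads taken at 0, 8, 16, 24, 32 and 40 h from the same wells. HEK293 cells (600/well) carried RealTime-Glo reagents from seeding, with compound added after a 5 h settle at 37 C.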

[18] = qHTS RealTime-Glo MT Cell Viability Assay in HEK293 cells - 8 hour (AID 1224887); also: nearly all actives have a fitted effect of over 50% in size; also: potency is read from the fitted curve at half-maximal effect
Outline: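 qHTS format; HEK293 cells with NanoLuc/prosubstrate reagent, 37 C/5% CO2 for 5 h pre-dosing; compounds 23 nL in DMSO; luminescence at each time point reflects viable cells.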

[19] = A CellTox Green Cytotoxicity Assay to monitor cytotoxicity in HEK293 cells - 32 hour (AID 1224881); also: nearly all actives have a fitted effect of over 40% in size
Outline: as §2

[20] = qHTS RealTime-Glo MT Cell Viability Assay in HepG2 cells - 16 hour (AID 1224885); also: nearly all actives have a fitted effect of over 50% in size
Outline: as §3

Measured: Potency

CN1CCN(CCCN2c3ccccc3Sc3ccc(S(=O)(=O)N(C)C)cc32)CC1
active: [8] 11.9 µM
inactive: [1] | [2] | [3] | [4] | [5] | [6] | [7] | [9]

O=C(N/N=C/c1ccc([N+](=O)[O-])o1)c1ccc(O)cc1
active: [4] 26.6 µM | [12] 3.76 µM | [13] 26.6 µM | [8] 29.8 µM | [15] 18.8 µM
inactive: [1] | [2] | [3] | [10] | [11] | [6] | [14] | [7] | [9]

COc1cc2ncnc(Nc3ccc(F)c(Cl)c3)c2cc1OCCCN1CCOCC1
inactive: [1] | [2] | [3] | [4] | [5] | [6] | [14] | [9]
active: [16] 23.9 µM | [17] 9.52 µM | [18] 10.7 µM | [12] 26.6 µM | [8] 15 µM

CN(C)CCOC1=Cc2ccccc2Sc2ccc(Cl)cc21
active: [16] 23.9 µM
inactive: [1] | [2] | [17] | [18] | [4] | [5] | [13] | [6] | [7] | [15] | [9]

COCc1c(C(C)C)nc(C(C)C)c(/C=C/[C@@H](O)C[C@@H](O)CC(=O)O)c1-c1ccc(F)cc1
inactive: [19] | [1] | [2] | [3] | [11] | [4] | [5] | [12] | [13] | [6] | [14] | [7] | [8] | [15] | [9]

O=C1NCCN1
inactive: [1] | [16] | [2] | [20] | [17] | [18] | [10] | [11] | [4] | [5] | [13] | [14] | [7] | [8] | [15] | [9]

CC1=C(/C=C/C(C)=C\C=C\C(C)=C\C(=O)O)C(C)(C)CCC1
active: [9] 8.63 µM
inactive: [1] | [2] | [17] | [18] | [3] | [10] | [4] | [5] | [7]

CC(=O)OCC(=O)[C@H]1CC[C@H]2[C@@H]3CCC4=CC(=O)CC[C@]4(C)[C@H]3CC[C@]12C
inactive: [1] | [16] | [2] | [20] | [3] | [11] | [4] | [5] | [12] | [13] | [14] | [7] | [8] | [15] | [9]

CC1(C)C2=CCCC(C)(C)[C@]23CC[C@H]1C3
active: [10] 34.7 µM
inactive: [1] | [2] | [20] | [17] | [18] | [3] | [11] | [4] | [5] | [12] | [14] | [7] | [8] | [15] | [9]

CC(=O)Oc1ccc2c(c1)CC[C@@H]1[C@@H]2CC[C@]2(C)[C@@H](O)CC[C@@H]12
inactive: [1] | [2] | [20] | [3] | [10] | [11] | [4] | [5] | [6] | [14] | [7] | [8] | [15] | [9]

CCOC(=O)N1CCC(n2c(=O)[nH]c3cc(Cl)ccc32)CC1
active: [12] 21.1 µM | [13] 23.7 µM
inactive: [19] | [1] | [20] | [3] | [4] | [14] | [7] | [8] | [15]

C/C(=N/NC(=O)c1ccncc1)C(=O)O
inactive: [19] | [20] | [17] | [18] | [3] | [10] | [11] | [4] | [5] | [12] | [13] | [14] | [7] | [8] | [15] | [9]

Nc1ccc(S(=O)(=O)O)c(N)c1
inactive: [1] | [20] | [17] | [18] | [10] | [11] | [4] | [5] | [13] | [14] | [7] | [8] | [15] | [9]

O=C(C(=O)c1ccccc1)c1ccccc1
inactive: [19] | [1] | [20] | [17] | [18] | [10] | [11] | [4] | [5] | [14] | [7] | [8] | [15] | [9]
